Assay results as given in ChEMBL document CHEMBL3988442, “University of Dundee, Small-Polar-MMV Screening Library” (2021).
Among all 48,000 compounds or so, about 13,000 (27%) showed an effect of 50% or more. Some of the results follow.

Tested on: Wolbachia pipientis
Assay: Anti-Wolbachia Cell-Based Screen
Type: functional
Set-up: scale not given: in the data most compounds retested in dose-response had high values
Details: 5 µM

| Compound | Percent Effect |
| --- | --- |
| Cc1nc2ccc(C(=O)N3CCC(COc4ccccn4)CC3)cc2[nH]1 | 160.4% |
| CC(Nc1ccc(CN2CCCC2=O)cc1)c1ccc(C#N)cc1 (centres undefined) | 3.244% |
| CCO[C@@H]1CCN(C(=O)c2cnc(C)cn2)[C@@H]1Cc1cnn(C)c1 | -1.532% |
| O=C(Nc1cc(C(F)(F)F)c[nH]c1=O)N1CCCSCC1 | -10.12% |
| COc1ccccc1Oc1ncccc1CNC(=O)CN1CCCC1=O | -22.72% |
| O=C(c1ccc(N2CCCC2)nn1)N1CCCc2cc(F)c(F)cc21 | -2.029% |
| C=C(C)COc1ccc(C(=O)NCC2CC(CC)=NO2)cc1 (centres undefined) | 5.055% |
| Fc1ccc(-c2ccc(CNC3CCc4ncnn4C3)o2)cc1 (centres undefined) | -0.7899% |
| COCCNC(=O)C1CN(Cc2cccnc2)Cc2ccnn2C1.O=C(O)C(F)(F)F.O=C(O)C(F)(F)F.O=C(O)C(F)(F)F (centres undefined) | 1.319% |
| CCCC1C=CCN1C(=O)c1cc(COc2ccc3c(c2)OCO3)[nH]n1 (centres undefined) | 106.8% |
| CCn1ncnc1C1CC(=O)NCc2nc(N3CCOCC3)sc21 (centres undefined) | 112.6% |
| COc1ccc(C(O)C(=O)N2CCC(c3nccn3C(C)C)CC2)cc1 (centres undefined) | -20.71% |
| COc1cccc(COC(C)C(=O)NC2CCN(CC(N)=O)CC2)c1 (centres undefined) | -5.378% |
| CCC(C)(CO)NC(=O)Nc1cc2c(cc1SC)OCCO2 (centres undefined) | -5.152% |
| O=C(CCc1cccs1)N1CCc2[nH]nc(COc3ccccc3)c2C1 | 98.05% |
| O=C(C1CC1)N1CC2(CCNCC2)c2cc(F)ccc21.O=C(O)C(F)(F)F | -3.609% |
| CNC(=O)c1nnn(-c2ccccc2F)c1-c1ccccn1 | -7.96% |
| Cc1nc(CN2CCCN(c3nccs3)CC2)no1 | 78.71% |
| c1cncc(CN2CCC(c3ccnc4nccn34)C2)c1 (centres undefined) | 122.6% |
| CC(C)c1noc(CN(Cc2ccccc2F)C2CC2)n1 | 5.507% |
| CN(Cc1nccs1)C1CCN(c2cccc(-c3cscn3)c2)CC1 | -5.707% |
| CNCC(=O)N1CCCC(c2ccnc(Nc3cnccn3)n2)C1 (centres undefined) | 90.62% |
| OCC1(CC2CCCCO2)CCN(c2cnc3ccccc3n2)CC1 (centres undefined) | -13.06% |

| Compound | Percent Effect |
| --- | --- |
| O=C(c1ccc(Cl)cc1)N1CCC(N2CCCNC2=O)CC1 | 102% |
| CN1CC(=O)N(C2CCNCC2)Cc2c(NCC(C)(C)C)ncnc21 | 106.7% |
| CCc1n[nH]c(C2CN(C(=O)c3cc4c(s3)CCCC4)CCO2)n1 (centres undefined) | -2.74% |
| CCCNC(=O)Cc1c(C)nc2c(c1C)c(=O)[nH]n2C | -12.53% |
| Cc1ccc(N2CC[C@@H]3[C@@H](CO[C@H]3CNC(=O)c3ccco3)C2)nn1 | 1.851% |
| CCSc1ccc(C(C)NC(=O)CNS(C)(=O)=O)cc1 (centres undefined) | 4.212% |
| CN(C)C(CNC(=O)c1cccc(-n2cnnn2)c1)c1ccccc1Cl (centres undefined) | -8.623% |
| CC(=O)N1[C@H](Cn2cncn2)C[C@@H]2CN(Cc3ccccn3)CC[C@@H]21.O=C(O)C(F)(F)F.O=C(O)C(F)(F)F | 10.04% |
| Cn1ccc2c(-c3nccc(N)n3)ccnc21 | -30.17% |
| Cn1nnc2c1CCN(Cc1ccco1)C2COCc1ccccc1.O=C(O)C(F)(F)F (centres undefined) | 30.71% |
| CCOc1cc(/C=C/c2ncc(C(=O)O)s2)cc(Br)c1O | 111.7% |
| CC(=O)Nc1nc(CN2CCCC2Cn2cccn2)cs1 (centres undefined) | -22.51% |
| CNC(=O)c1cc2c(nc1NC(C)C)CCNCC2 | 9.833% |
| CC(NC(=O)NCc1cccs1)c1ccc2c(c1)CCC(=O)N2 (centres undefined) | 122.7% |
| Cc1cncc(C2CCCN(Cc3ccncc3)C2)n1 (centres undefined) | 93.31% |
| CC(C(=O)NC(C)(C)C)S(=O)(=O)Cc1noc(C(C)(C)C)n1 (centres undefined) | 3.309% |
| Cc1cnn(CC2CN(c3cnc4ccccc4n3)CCO2)c1 (centres undefined) | -7.583% |
| CC1CN(CC2CCCC2)CCN1c1ccc2nncn2n1 (centres undefined) | -0.9162% |
| CCn1cnnc1CNC(=O)N1CCN(CC(C)C)CC1 | 151.2% |
| CC(C)(C)C(=O)NCCC(=O)NS(=O)(=O)c1cccc(C#N)c1 | -5.738% |
| O=C(C1CCC1)N1CCCC(c2cccc(-n3ccnc3)n2)C1 (centres undefined) | 120% |
| Cc1ccnc(NCCNC(=O)Cc2c(C)[nH]c3c(C)ccc(C)c23)c1 | -11.21% |
| O=c1oc(-c2cccs2)nn1CC1(O)CCCCC1 | -6.599% |

| Compound | Percent Effect |
| --- | --- |
| Cn1cc(C(=O)NCc2ccc(N3CCNC(=O)C3)c(F)c2)cn1 | -29.09% |
| COCCNC(=O)C1(c2ccccc2C)CCOCC1 | 3.195% |
| COC(=O)NCCCC(=O)NCC1(c2cccc(Cl)c2)CC1 | -5.013% |
| CCc1nnc(Nc2cc(C)nc(C3CCN(c4ncccn4)C3)n2)s1 (centres undefined) | 164.2% |
| c1cnn(CC2CN(Cc3csc(C4CCCCC4)n3)CCO2)c1 (centres undefined) | 111.5% |
| Cn1cc(C(=O)NCc2cn3c(n2)CN(Cc2ccccn2)CC3)cn1.O=C(O)C(F)(F)F.O=C(O)C(F)(F)F | 1.361% |
| Cc1nn2c(N3CCC(C#N)CC3)cc(-c3ccccc3)nc2c1C | -8.665% |
| CCc1nc(C2CCCN2Cc2nc3ccccc3o2)no1 (centres undefined) | -3.272% |
| COC(=O)[C@H]1CN(C(=O)NC(C)C)CCN1C(=O)C1CCCCC1 | -4.407% |
| Cc1cccc(Cl)c1NC(=O)Cn1cc(C(=O)O)ccc1=O | 9.076% |
| CS(=O)(=O)N1CCO[C@@H]2CN(C(=O)c3ccnnc3)C[C@@H]2C1 | 110.1% |
| O=C(c1cccc(-c2ncc[nH]2)c1)N1CC[C@H](CO)[C@@H](O)C1 | -2.343% |
| CCN1C(=O)CC(N(C)Cc2nc3ccccc3c(=O)[nH]2)C1=O (centres undefined) | -2.279% |
| CC(C)c1nc(C2CCCN2C(=O)CN(C)Cc2ccccc2)no1 (centres undefined) | -1.303% |
| COCC(=O)N1CCN(C(=O)c2cccs2)C[C@H]1C(=O)OC | -7.618% |
| O=C(N[C@H]1CC[C@H](O)CC1)c1ccc2nc(-c3ccccc3)cn2c1 | -19.25% |
| COc1ccc(C2=CCN(C(=O)CN(C)CC(C)C#N)CC2)cc1 (centres undefined) | -3.041% |
| COc1ccc(C2CCCN2C(=O)CCNc2ncccn2)cc1 (centres undefined) | 1.66% |
| CN(C)C(CNS(=O)(=O)c1cc(F)ccc1F)c1cccn1C (centres undefined) | 10.84% |
| CN(C)CCO[C@H]1CN(Cc2ccc3c(c2)OCO3)[C@@H]2COC[C@H]12.O=C(O)C(F)(F)F.O=C(O)C(F)(F)F | -6.328% |
| CN(CCc1ccccc1)C(=O)c1cccnc1OCC(F)(F)F | 147.6% |
| O=C(NCC1CC1)c1n[nH]c2c1CNCC2.O=C(O)C(F)(F)F.O=C(O)C(F)(F)F | -32.44% |
| CCc1ccc2nc(C)cc(C(=O)NC3CCC(=O)N(C)C3)c2c1 (centres undefined) | -60.56% |
